Assay outcomes: PubChem BioAssay, Center for Chemical Genomics, University of Michigan
Only a selection was taken, and hits are over-represented in it overall.
Dicer inh = inhibitors of Dicer pre-microRNA processing, primary screen, biochemical, cat-ELCCA, chemiluminescence; 47,000 compounds, 6% hits; AID 1347074, 2019; cat-ELCCA pre-miR-21 Dicer processing; hits give high values; z-score at 25 µM; in the data active = z-score above about 3, passing the limit was not always enough;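 also: plate controls were vehicle for no effect and no enzyme for full effect; higher signal means more uncleaved substrate so more Dicer inhibition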
* hit, by the source's call.

SMILES	Dicer inh
Cc1cc(C(F)(F)F)nc2c(Cl)c(-c3ccc(C(C)(C)C)cc3)nn12	-0.86
CCOC(=O)C1=C(C)Nc2nc3ccccc3n2C1c1ccc(N(C)C)cc1 (stereo not drawn)	-0.24
CN(C(=O)CN1CCOCC1)n1cnc2ccsc2c1=O	0.08
O=C(CSc1n[nH]c(=O)n1-c1ccccc1)c1ccc2c(c1)OCCO2	1.2
C=CCN1C(=O)/C(=C\c2ccccc2Cl)N=C1c1ccccc1	-0.82
CC1CCN(Cc2c(O)ccc3c2oc(=O)c2ccccc23)CC1	3.5*
Cn1cc(-c2ccccc2C(N)=O)c(=O)c2ccccc21	2.8
Cc1ccc2nc(/C=C/c3ccco3)oc(=O)c2c1	11*
Clc1cccc(Sc2ccc(-c3ccccn3)s2)c1	-0.72
Cc1onc(-c2ccccc2)c1NC(=O)N1c2ccc(F)cc2CCC1C (stereo not drawn)	2
Nc1ncc(Br)cc1Br	-0.91
O=C(Nc1ccc(Cl)cn1)c1ccc(Br)cc1	1.4
O=C1c2ccccc2C(=O)c2sccc21	-1.1
Cc1cccc(C2Nc3cccc4cccc(c34)N2)c1	3.6*
CC(=O)c1c(O)c2ccccc2n(C)c1=O	-0.09
Cc1ccc(-c2nnc3c4ccccc4c(C)nn23)cc1S(=O)(=O)N1CCN(c2ccccc2)CC1	2.5
COc1ccc(Oc2nc(-c3ccccc3)ns2)cc1	-1.6
CCc1ccnc(NC(=O)c2ccccc2)c1	1.1
O=C1NC(c2ccc(Cl)cc2)Nc2sc3c(c21)CCCC3 (stereo not drawn)	0.55
CC1=C(C(=O)OCCOC(C)C)C(c2ccc(O)cc2)C2=C(CC(C)(C)CC2=O)N1 (stereo not drawn)	1.7
O=C(Nc1cccc(Cl)c1)c1nn2c(C(F)(F)F)cc(-c3ccco3)nc2c1Cl	4*
CCCOC(=O)CSC1=C(C#N)C(c2ccc(O)cc2)CC(=O)N1 (stereo not drawn)	2.3
CC(C)(C)OC(=O)NC(COCc1ccccc1)C(N)=O (stereo not drawn)	-0.63
O=C(O)c1ccc2ccccc2c1-c1c(C(=O)O)ccc2ccccc12	1.1
Cn1nccc1NC(=O)CC1(CC(=O)O)CCCCC1	0.01
SMILES	Dicer inh
Cc1ccc(C2C3=C(CC(c4ccccc4)CC3=O)Nc3nc(C(F)(F)F)nn32)cc1 (stereo not drawn)	3*
Cc1ccc(S(=O)(=O)n2nc(C)cc2N)cc1	-0.94
CN=C(Nc1cc(C)c(C)cc1C)SC	-0.54
O=c1[nH]c2ccccc2c(=O)n1CCSc1ccccc1	-0.98
O=C(OCCS(=O)(=O)c1ncccc1C(F)(F)F)c1cccc(Cl)c1	-0.56
O=C1N(Cc2ccccc2Cl)c2ccccc2C1(O)c1c[nH]c2ccccc12 (stereo not drawn)	1.9
CC(C)(C)c1ccc(NC(=O)Nc2nnc(C3CC3)s2)cc1	0.08
Cc1ccc(-c2cc3ncc(C(=O)c4cc(Br)ccc4O)cn3n2)cc1	0.19
O=C(OCc1ccccc1)C1=NNC2C(=O)N(c3ccc(Br)cc3)C(=O)C12 (stereo not drawn)	3.5*
CCOCCOC(=O)C1=C(C)NC2=C(C(=O)CCC2)C1c1cccs1 (stereo not drawn)	0.93
Cc1nn(C)c(Sc2ccc(Cl)cc2)c1[N+](=O)[O-]	-1.4
Cc1nc(-c2cccs2)sc1NC(=O)O/N=C(\N)c1ccc(C(C)(C)C)cc1	0.76
O=c1[nH]cnc2c1oc1nc(-c3ccc(Cl)cc3)cc(-c3ccco3)c12	6.5*
CCCCOc1ccc(C2c3c(oc4ccc(F)cc4c3=O)C(=O)N2CCCN(C)C)cc1 (stereo not drawn)	0.1
COC(=O)c1ccccc1NC(=S)OC	0.06
O=C(NCC1CC1)c1ccccc1NS(=O)(=O)c1cc(Cl)c(Oc2ccc([N+](=O)[O-])cc2Cl)c(Cl)c1	3.3*
CN(CCOC(=O)c1cc2ccccc2o1)C(C)(C)C	2.7
COC(=O)c1ccc(C2C(C(=O)OCc3ccc(OC)cc3)=C(C)NC3=C2C(=O)CC(C)(C)C3)cc1 (stereo not drawn)	0.18
CC#CCOC(=O)c1c(C)nc2sc3c(c2c1N)CCC(O)C3 (stereo not drawn)	0.63
c1ccc(CNCCNCc2ccccc2)cc1	-0.41
COc1ccc(-c2ccc3cc(C(=O)O)ccc3c2)cc1C12CC3CC(CC(C3)C1)C2	0.25
Cc1cc(C)c2c(N)c(C(=O)c3ccccc3Cl)sc2n1	-2.3
Cc1oc(-c2cccs2)cc1C(=O)O	-1.3
N#Cc1c(OCC(F)(F)F)ccc(S(=O)(=O)Oc2ccc([N+](=O)[O-])cc2)c1OCC(F)(F)F	-0.54
CSc1ccc(C(=O)NC(=O)Nc2ccc(Cl)cc2)s1	-0.41
SMILES	Dicer inh
Cc1ccc(OCC(=O)NNC(=O)Cc2ccccc2)c2c1CCC2	-0.91
CCOC(=O)CC1=Nc2ccccc2NC(=O)C1	0.09
COc1ccc(C2C(C#N)=C(N)Oc3cc(O)ccc32)cc1C (stereo not drawn)	-0.6
Cc1ccc(C2CC(=O)c3c(S(C)=O)sc(C#N)c3C2)cc1 (stereo not drawn)	3.6*
C=CCSc1nnc(Cc2c(C)[nH]c3ccccc23)o1	-1.9
CC(C)N(Cc1ccccc1)S(=O)(=O)c1ccc2ccccc2c1	-0.14
Cn1c(=O)n(C)c2cc(S(=O)(=O)NC3CCCCC3)ccc21	-0.28
N[C@@H](Cc1cc(I)c(Oc2cc(I)c(O)c(I)c2)c(I)c1)C(=O)O	4.3*
O=C(Cn1c(=O)oc2ccccc21)Nc1nnc(SCC(=O)N2CCOCC2)s1	3.2*
O=C(O)C1CCCCC1C(=O)Nc1ccc(O)cc1 (stereo not drawn)	-2.1
Cc1nc2c(cnn2-c2ccccc2)c(=O)n1NC(=O)Nc1ccc(Cl)c(Cl)c1	4.7*
COc1cc2cc(OS(=O)(=O)c3ccc(C(C)C)cc3)nc(C)c2cc1OC	2.1
CCOC(=O)CC(=O)CSc1nc(C)c(C)c(C)c1C#N	0.68
Cc1ccnc(SCC(=O)n2c(C)c(C)c3ccccc32)n1	3.5*
COCCNC(=O)c1cc2ccccc2oc1=O	-1.4
CCOC(=O)c1c(NC(=O)Nc2ccc(C)cc2)sc2c1CCN(C)C2	2.1
CC(=O)n1c2c(c3ccccc31)OC(N)=C(C#N)C2c1ccc(Cl)cc1 (stereo not drawn)	-0.43
c1ccc2[nH]c(CCc3nc4ccccc4[nH]3)nc2c1	0.25
O=c1c(F)cn(C2CCCO2)c(=O)n1Cc1ccccc1F (stereo not drawn)	1.3
CSc1nnc(SC)n1CCNC(=O)c1cccc(Cl)c1	-0.27
Brc1ccc(OCc2nc(-c3ccncc3)no2)cc1	-0.18
O=C1c2oc3ccccc3c(=O)c2C(c2cccc(Cl)c2)N1c1ccccn1 (stereo not drawn)	0.31
N/C(=N\OC(=O)Nc1ccc(Cl)cc1)c1cnn2c(C(F)(F)F)cc(C(F)(F)F)nc12	0.48
CC1=CC(C)C(COC(=O)Nc2ccccc2)C(C)C1 (stereo not drawn)	-2.5
CCc1nnc(NC(=S)NC(=O)c2ccccc2)s1	-0.73
SMILES	Dicer inh
COc1ccc(OC)c(Nc2nc3nonc3nc2Nc2cccc(Br)c2)c1	2
CCOC(=O)c1c(C)csc1NC(=O)CSc1ccc(Cl)cc1	0.16
Cc1ccccc1-c1nc(C2CCCCC2)no1	1.7
O=C1c2oc3ccccc3c(=O)c2C(c2cccc(Oc3ccccc3)c2)N1c1ccccn1 (stereo not drawn)	4.3*
CCCOc1nc2c(c(=O)n(C)c(=O)n2C)n1C(C)c1ccccc1 (stereo not drawn)	3.5*
O=C(C1CCCCC1)N(c1ccc2oc(=O)sc2c1)S(=O)(=O)c1cccs1	3.7*
